Among the test systems are DU-145 prostate; K-562 leukemia; MALME-3M melanoma; MDA-MB-231 breast; SF-268 CNS; SF-295 CNS; SF-539 CNS; M14 melanoma; HCT-15 colon; HT29 colon; SNB-75 CNS; SNB-19 CNS; U251 CNS; PC-3 prostate; SK-MEL-5 melanoma; UACC-62 melanoma; LOX IMVI melanoma; SK-MEL-28 melanoma.
Assay in all cases: NCI-60 one-dose screen, 48 h (100 = growth as untreated, 0 = no growth, -100 = all killed)
Common to all, as to details: 10 µM unless noted

About 83,000 compounds went through this panel and 20% of them were active in at least one assay; those are over-represented in the sample as a whole.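 Cell lines were cultured in 96-well plates, exposed to a single compound concentration, and assessed for percent growth 48 hours later.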 Values without a mark were called inactive. Active and inactive are the calls of the source. Rule for the calls: active = growth percent below 10; inactive = the rest.

On to `C[N+](C)(CCOC(c1ccccc1)c1ccccc1)CC(=O)OCc1ccccc1`, for which the growth with DU-145 prostate is 105%; with K-562 leukemia, 126%; in the assay on MALME-3M melanoma, 99.7%; with MDA-MB-231 breast, 113%; with SF-268 CNS, 106%; in the assay on SF-295 CNS it was 103%. The growth in the assay on SF-539 CNS was 105%; in the assay on M14 melanoma, 91.3%; with HCT-15 colon, 99.3%; in the assay on HT29 colon, 101%; in the assay with SNB-75 CNS, 76%; in the assay with SNB-19 CNS it was 106%. Also, the growth is 106% in the assay on U251 CNS; 98.3% with PC-3 prostate; 98.1% in the assay on SK-MEL-5 melanoma; 104% in the assay with UACC-62 melanoma; 101% with LOX IMVI melanoma; 106% with SK-MEL-28 melanoma.

Regarding `COc1ccc(C2CC(=O)c3c(O)c(OC)c(OC)c(OC)c3O2)cc1O` (configuration not stated), the growth in the assay on DU-145 prostate was 18.2%; with K-562 leukemia it was 11.6%; in the assay on MALME-3M melanoma, 57.5%; with MDA-MB-231 breast, 17.1%; in the assay on SF-268 CNS it was 44.6%; with SF-295 CNS it was 6.54% (active). The growth in the assay with SF-539 CNS is -13% (active); with M14 melanoma it was 7.68% (active); in the assay with HCT-15 colon, 9.19% (active); with HT29 colon it was 101%; in the assay with SNB-75 CNS, 39.9%; in the assay with SNB-19 CNS, 36.9%. Further, the growth is 25.7% with U251 CNS; 31.2% with PC-3 prostate; 18.9% in the assay on SK-MEL-5 melanoma; 35.2% in the assay with UACC-62 melanoma; 40.9% in the assay with LOX IMVI melanoma; 52.9% in the assay with SK-MEL-28 melanoma.

With `C=C1C(=O)O[C@H]2[C@H]1CC/C(Cn1cc(-c3cc(C)c(C)cc3C)nn1)=C\CC[C@@]1(C)O[C@@H]21`, the growth in the assay with DU-145 prostate is -100% (active); with K-562 leukemia it was -10.7% (active); in the assay on MALME-3M melanoma, -79.8% (active); in the assay on MDA-MB-231 breast, -73.7% (active); in the assay with SF-268 CNS, -54.5% (active); in the assay on SF-295 CNS, 59.8%. For the same compound, the growth was -82.9% (active) in the assay with SF-539 CNS; -57.3% (active) with M14 melanoma; -82.6% (active) with HCT-15 colon; -67.9% (active) with HT29 colon; 29% with SNB-75 CNS; 41.8% in the assay on SNB-19 CNS. Moreover, the growth is 12.8% in the assay with U251 CNS; -69.7% (active) in the assay with PC-3 prostate; 7.44% (active) with SK-MEL-5 melanoma; -82% (active) in the assay with UACC-62 melanoma; -95% (active) in the assay on LOX IMVI melanoma; -76.3% (active) in the assay on SK-MEL-28 melanoma.

`CCCCCCCC(=O)SCC/C=C/[C@@H]1CC(=O)NCc2cc(ccn2)C2=N[C@@](C)(CS2)C(=O)N[C@@H](C(C)C)C(=O)O1`: the growth is 11.8% with DU-145 prostate; 10.3% in the assay with K-562 leukemia; 11.4% in the assay on MALME-3M melanoma; 3.63% (active) in the assay with MDA-MB-231 breast; 11.8% with SF-268 CNS; -62.2% (active) with SF-295 CNS. Moreover, the growth in the assay on SF-539 CNS is 17%; with M14 melanoma, 4.89% (active); with HCT-15 colon it was 1.6% (active); with HT29 colon, 1.74% (active); in the assay with SNB-75 CNS, 31.8%; in the assay with SNB-19 CNS, 10.2%. Besides, the growth is -55.7% (active) in the assay on U251 CNS; 16.4% in the assay on PC-3 prostate; -95.3% (active) with SK-MEL-5 melanoma; -56.8% (active) in the assay on UACC-62 melanoma; -95.1% (active) with LOX IMVI melanoma; -24.7% (active) in the assay on SK-MEL-28 melanoma.

With `COC(=O)[C@]12CC[C@@H](C)[C@H](C)[C@@H]1C1=CC[C@@H]3[C@@]4(C)C(c5cnco5)=C[C@@](C)(CO)C4=CC[C@@]3(C)[C@]1(C)CC2`, the growth in the assay with DU-145 prostate was 29.4%; with K-562 leukemia, 30.8%; in the assay on MALME-3M melanoma it was 87.6%; with MDA-MB-231 breast it was 58.8%; with SF-268 CNS, 63%; in the assay on SF-295 CNS it was 31.2%. In addition, the growth with SF-539 CNS was 66.4%; in the assay with M14 melanoma it was 63.4%; in the assay with HCT-15 colon it was 29.8%; in the assay on HT29 colon it was 26.6%; in the assay with SNB-75 CNS, 77.1%; with SNB-19 CNS it was 65.7%. Further, the growth with U251 CNS is 61.8%; in the assay on PC-3 prostate it was 12.6%; with SK-MEL-5 melanoma it was 47.2%; in the assay with UACC-62 melanoma, 65.3%; with LOX IMVI melanoma it was 67.7%; in the assay with SK-MEL-28 melanoma it was 66.7%.

`CC(C)[C@@H](C)/C=C/[C@@H](C)[C@H]1CCC2=C3C=CC4=CC(=O)CC[C@]4(C)[C@H]3CC[C@@]21C`: the growth with DU-145 prostate is 105%; in the assay with K-562 leukemia it was 92.6%; in the assay on MALME-3M melanoma, 110%; with MDA-MB-231 breast, 105%; in the assay on SF-268 CNS, 98.9%; with SF-295 CNS, 94.9%. The growth was 106% in the assay on SF-539 CNS; 98.6% in the assay on M14 melanoma; 99.7% with HCT-15 colon; 74.3% in the assay with HT29 colon; 96.7% with SNB-75 CNS; 100% with SNB-19 CNS. For the same compound, the growth in the assay with U251 CNS is 88.7%; with PC-3 prostate it was 62.8%; in the assay on SK-MEL-5 melanoma, 89.5%; in the assay with UACC-62 melanoma, 94.9%; in the assay with LOX IMVI melanoma, 101%; with SK-MEL-28 melanoma, 113%.

In the case of `C=CC[n+]1c(/C=C2\Sc3ccccc3N2C)sc(-c2ccccc2)c1-c1ccccc1`, the growth in the assay with DU-145 prostate was 23.4%; in the assay on K-562 leukemia, 7.28% (active); in the assay with MALME-3M melanoma, 4.72% (active); with MDA-MB-231 breast it was 31.4%; with SF-268 CNS, 32.9%; with SF-295 CNS, -17.1% (active). Moreover, the growth with SF-539 CNS is 20.3%; in the assay with M14 melanoma, 19.7%; in the assay with HCT-15 colon it was 26.2%; in the assay on HT29 colon, 6.28% (active); in the assay on SNB-75 CNS, 12%; in the assay with SNB-19 CNS, 26.8%. The growth was 15.1% in the assay with U251 CNS; 17.9% in the assay with PC-3 prostate; -97.8% (active) in the assay on SK-MEL-5 melanoma; 13.8% in the assay on UACC-62 melanoma; 10.9% in the assay with LOX IMVI melanoma; 33.5% with SK-MEL-28 melanoma.

For `O=C(Nc1ccc(N=Nc2ccccc2)cc1)c1cccc2ccccc12`, the growth was 85.3% with DU-145 prostate; 21.3% in the assay with K-562 leukemia; 71.6% in the assay on MALME-3M melanoma; 65.9% with MDA-MB-231 breast; 77.5% with SF-268 CNS; 57.1% with SF-295 CNS. The growth in the assay on SF-539 CNS was 69%; with M14 melanoma it was 37.6%; in the assay with HCT-15 colon it was 21.8%; in the assay with HT29 colon, 35.4%; in the assay on SNB-75 CNS, 39.3%; in the assay with SNB-19 CNS it was 67.3%. The growth is 63.6% in the assay with U251 CNS; 54.8% with PC-3 prostate; 59% in the assay on SK-MEL-5 melanoma; 34.6% in the assay with UACC-62 melanoma; 64.4% in the assay with LOX IMVI melanoma; 67.5% in the assay on SK-MEL-28 melanoma.

On to `Cc1ccc(N=C2CSc3nnc(-c4csc5c4CCCC5)n3N2)cc1`, for which the growth with DU-145 prostate was 25.4%; in the assay on K-562 leukemia, 10.7%; with MALME-3M melanoma, 70.6%; in the assay on MDA-MB-231 breast, 43%; in the assay with SF-268 CNS it was 40.8%; in the assay with SF-295 CNS it was -6.51% (active). The growth in the assay with SF-539 CNS is -2.46% (active); in the assay on M14 melanoma, 5.9% (active); in the assay with HCT-15 colon it was 22.9%; in the assay with HT29 colon, 7.38% (active); with SNB-75 CNS, 56.9%; in the assay with SNB-19 CNS it was 35.7%. Besides, the growth in the assay on U251 CNS is 23%; in the assay on PC-3 prostate it was 27.9%; in the assay with SK-MEL-5 melanoma, 19%; in the assay on UACC-62 melanoma, 40.2%; in the assay on LOX IMVI melanoma it was 46.3%; in the assay on SK-MEL-28 melanoma, 63.2%.

(Values after PubChem BioAssay (NCI).)
